{"source": "PubChem BioAssay AID488864", "about": "(Broad Institute, 2010)", "note": "Entries with a potency or affinity are not part of this list. Activity calls are given as the source filed them.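 The calls were made as follows: active = ATP signal reduced by compound, with fitted active dose under ten times the top valid tested dose; inactive = the rest, compounds that increase ATP levels included.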"}
{"assay": "cellular ATP toxicity in rat beta cells – cell-based, CellTiter-Glo luminescence, INS-1E, dry powder, cytotoxicity control for beta-cell cytokine protection project, dose response (AID 488864)", "details": "INS-1E rat beta cells, 48 h, no cytokines; series mostly up to 26 µM"}
{"smiles": "COc1ccc(S(=O)(=O)N(C)C[C@@H]2Oc3c(NC(=O)c4ccncc4)cccc3C(=O)N([C@@H](C)CO)C[C@H]2C)cc1", "outcome": "inactive"}
{"smiles": "Cc1ccc(S(=O)(=O)N(C)C[C@@H]2Oc3c(NC(=O)Nc4cccc5ccccc45)cccc3C(=O)N([C@@H](C)CO)C[C@H]2C)cc1", "outcome": "inactive"}
{"smiles": "COc1ccc(S(=O)(=O)N(C)C[C@@H]2Oc3c(NC(=O)c4cc(C)nn4C)cccc3C(=O)N([C@@H](C)CO)C[C@H]2C)cc1", "outcome": "inactive"}
{"smiles": "C[C@@H]1CN([C@H](C)CO)C(=O)c2cccc(NC(=O)Nc3cccc4ccccc34)c2O[C@H]1CN(C)S(=O)(=O)c1ccc(Cl)cc1", "outcome": "inactive"}
{"smiles": "Cc1ccc(S(=O)(=O)N(C)C[C@H]2Oc3c(NC(=O)Nc4cccc5ccccc45)cccc3C(=O)N([C@@H](C)CO)C[C@@H]2C)cc1", "outcome": "inactive"}
{"smiles": "COc1ccc(S(=O)(=O)N(C)C[C@@H]2Oc3c(NC(=O)Nc4ccc(F)cc4)cccc3C(=O)N([C@@H](C)CO)C[C@H]2C)cc1", "outcome": "inactive"}
{"smiles": "COc1ccc(S(=O)(=O)N(C)C[C@@H]2Oc3c(NC(=O)C4CCOCC4)cccc3C(=O)N([C@@H](C)CO)C[C@H]2C)cc1", "outcome": "inactive"}
{"smiles": "COc1ccc(S(=O)(=O)N(C)C[C@@H]2Oc3c(NC(=O)C4CCCCC4)cccc3C(=O)N([C@@H](C)CO)C[C@H]2C)cc1", "outcome": "inactive"}
{"smiles": "C[C@@H]1CN([C@@H](C)CO)C(=O)c2cccc(NC(=O)Nc3cccc4ccccc34)c2O[C@H]1CN(C)S(=O)(=O)c1ccc2c(c1)OCO2", "outcome": "inactive"}
{"smiles": "C[C@@H]1CN([C@H](C)CO)C(=O)c2cccc(NC(=O)Nc3ccccc3)c2O[C@H]1CN(C)S(=O)(=O)c1ccc(F)cc1", "outcome": "inactive"}
{"smiles": "COc1ccc(S(=O)(=O)N(C)C[C@H]2Oc3c(NC(=O)Nc4cccc5ccccc45)cccc3C(=O)N([C@H](C)CO)C[C@H]2C)cc1", "outcome": "inactive"}
{"smiles": "C[C@@H]1CN([C@@H](C)CO)C(=O)c2cccc(NC(=O)Nc3cccc4ccccc34)c2O[C@H]1CN(C)S(=O)(=O)c1ccc2c(c1)OCCO2", "outcome": "inactive"}
{"smiles": "COc1ccc(NC(=O)Nc2cccc3c2O[C@@H](CN(C)S(=O)(=O)c2ccc(OC)cc2)[C@H](C)CN([C@@H](C)CO)C3=O)cc1", "outcome": "inactive"}
{"smiles": "Cc1ccc(S(=O)(=O)N(C)C[C@@H]2Oc3c(NC(=O)Nc4ccccc4)cccc3C(=O)N([C@@H](C)CO)C[C@H]2C)cc1", "outcome": "inactive"}
{"smiles": "COc1ccc(S(=O)(=O)N(C)C[C@@H]2Oc3c(NC(=O)Nc4cccc5ccccc45)cccc3C(=O)N([C@@H](C)CO)C[C@H]2C)cc1C", "outcome": "inactive"}
{"smiles": "COc1ccc(S(=O)(=O)N(C)C[C@@H]2Oc3c(NC(=O)c4cnccn4)cccc3C(=O)N([C@@H](C)CO)C[C@H]2C)cc1", "outcome": "inactive"}
{"smiles": "COc1cccc(S(=O)(=O)N(C)C[C@@H]2Oc3c(NC(=O)Nc4cccc5ccccc45)cccc3C(=O)N([C@@H](C)CO)C[C@H]2C)c1", "outcome": "inactive"}
{"smiles": "COc1ccc(S(=O)(=O)N(C)C[C@@H]2Oc3c(NS(=O)(=O)c4ccccc4)cccc3C(=O)N([C@@H](C)CO)C[C@H]2C)cc1", "outcome": "inactive"}
{"smiles": "C[C@@H]1CN([C@@H](C)CO)C(=O)c2cccc(NC(=O)Nc3cccc4ccccc34)c2O[C@H]1CN(C)C(=O)NC1CCCCC1", "outcome": "inactive"}
{"smiles": "COc1ccc(S(=O)(=O)N(C)C[C@@H]2Oc3c(NC(=O)Nc4cccc5ccccc45)cccc3C(=O)N([C@@H](C)CO)C[C@H]2C)c(OC)c1", "outcome": "inactive"}
{"smiles": "C[C@@H]1CN([C@@H](C)CO)C(=O)c2cccc(NC(=O)Nc3cccc4ccccc34)c2O[C@H]1CN(C)S(=O)(=O)c1ccc2c(c1)OCCCO2", "outcome": "inactive"}
{"smiles": "COc1ccc(S(=O)(=O)N(C)C[C@@H]2Oc3c(NC(=O)Nc4cccc5ccccc45)cccc3C(=O)N([C@@H](C)CO)C[C@@H]2C)cc1", "outcome": "inactive"}
{"smiles": "C[C@@H]1CN([C@H](C)CO)C(=O)c2cccc(NC(=O)Nc3ccc(F)cc3)c2O[C@H]1CN(C)S(=O)(=O)c1ccc(Cl)cc1", "outcome": "inactive"}
{"smiles": "Cc1noc(C)c1NC(=O)N(C)C[C@@H]1Oc2c(NC(=O)Nc3cccc4ccccc34)cccc2C(=O)N([C@@H](C)CO)C[C@H]1C", "outcome": "inactive"}
{"smiles": "C[C@@H]1CN([C@@H](C)CO)C(=O)c2cccc(NC(=O)Nc3cccc4ccccc34)c2O[C@H]1CN(C)S(=O)(=O)c1cccc(F)c1", "outcome": "inactive"}
{"smiles": "COc1ccc(S(=O)(=O)N(C)C[C@@H]2Oc3c(NC(=O)Nc4cccc5ccccc45)cccc3C(=O)N([C@@H](C)CO)C[C@H]2C)cc1", "outcome": "inactive"}
{"smiles": "C[C@@H]1CN([C@@H](C)CO)C(=O)c2cccc(NC(=O)Nc3cccc4ccccc34)c2O[C@H]1CN(C)S(=O)(=O)c1ccc(Cl)cc1", "outcome": "inactive"}
{"smiles": "Cc1ccc(S(=O)(=O)N(C)C[C@@H]2Oc3c(NC(=O)Nc4ccc(F)cc4)cccc3C(=O)N([C@H](C)CO)C[C@H]2C)cc1", "outcome": "inactive"}
